Results filed as inconclusive are left out. Values without a mark were called inactive. Activity calls are given as the source filed them. The call rests on the fitted dose curve; in most records, active means well fitted cell-killing curve with a large enough effect; inconclusive means small, poorly fitted or top-dose-only effect; inactive means flat fitted curve, though single readings scatter.
Potency means the concentration at half of the fitted maximal effect.

This assay in a line: Quantitative highthroughput screen to assess conditional lethalithy of NOMO1 cells grown in RPMI1640 with dialyzed fetal bovine serum (RPMI+ds) (AID 1963877). Further: nearly all actives have a fitted effect of over 30% in size.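 On viability: 100% = DMSO control wells and 0% = empty wells.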 As to conditions: NOMO1 in RPMI+dialyzed FBS viability, ATP luminescence, 48 h; series mostly up to 45.8 µM; viability: at the top concentration. In short, it runs like this:
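Each medium arm—HPLM with 10% dialyzed FBS, or RPMI1640 with 5 mM glucose and 10% untreated or dialyzed FBS—was screened against an 11-point, 3-fold compound titration for 48 h at 37 °C, with CellTiter-Glo luminescence as endpoint.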
The term viability denotes a read-out of living cells in per cent, often relative to untreated cells. Take `O=c1n(CCCN2CCN(c3cccc(Cl)c3)CC2)nc2ccccn12`: the “viability” value was 105%. In the case of `CC(C)OC(=O)C(C(=O)OC(C)C)=C1SC=CS1`, the “viability” value was 105%. The same measure, in the same setting: to `CNC(=O)c1cc(COc2nnc(Nc3ccc(Cl)cc3)c3ccoc23)ccn1` belongs 98.7%. Turning to `Cc1cc(CS(=O)(=O)c2ccccc2)cc(OCc2ccc(CN3CCC[C@H]3CO)cc2)c1`, the Potency was 1.32 µM (active). Take `COc1ccc(Nc2nccc(NCCO)n2)cc1`: the “viability” value is 95.1%. On the same count and under the same terms, to `C[C@H]1Oc2cc(cnc2N)-c2c(nn(C)c2C#N)CN(C)C(=O)c2ccc(F)cc21` belongs 103%. For `NC(=O)N1c2ccccc2CC(=O)c2ccccc21`, the “viability” value is 96.2%. Consider `Cc1cncc2cccc(S(=O)(=O)N3CCCN(C(=O)CN)C[C@@H]3C)c12`, for which the Potency is 4.18 µM (active).

Turning to `COC1=C(OC)C(=O)C(CC=C(C)CCC=C(C)CCC=C(C)CCC=C(C)CCC=C(C)CCC=C(C)CCC=C(C)CCC=C(C)CCC=C(C)CCC=C(C)C)=C(C)C1=O`, the “viability” value is 87.3%. On the same count and under the same terms, the result for `CON=C(C(=O)N[C@@H]1C(=O)N2C(C(=O)O)=C(Cn3ccc(=N)n3CCO)CS[C@H]12)c1csc(N)n1` reads 95.5%; that for `COC(=O)C1=C(C)NC(C)=C(C(=O)OC(C)C)C1c1cccc2nonc12` (centres undefined), 121%; that for `Clc1cccc(-n2nnnc2NCc2ccccc2Oc2ccccn2)c1Cl`, 100%. The same measure, in the same setting: the result for `CC[C@H](CO)Nc1nc(NCc2ccccc2)c2ncn(C(C)C)c2n1` reads 89.7%. Take `C1=CCOCc2cc(ccc2OCCN2CCCC2)Nc2nccc(n2)-c2cccc(c2)OCC1`: the Potency is 6.62 µM (active).

Regarding `CCCCC(=O)O[C@]1(C(=O)CO)[C@@H](C)C[C@H]2[C@@H]3CCC4=CC(=O)C=C[C@]4(C)[C@@]3(F)[C@@H](O)C[C@@]21C`, the “viability” value was 79%. Same read-out and setting: to `Fc1ccc(C(c2ccc(F)cc2)N2CCN(CC=Cc3ccccc3)CC2)cc1` belongs 109%; to `CC(=O)OCC(=O)[C@@]1(O)[C@H](C)C[C@H]2[C@@H]3C=C(C)C4=Cc5c(cnn5-c5ccccc5)C[C@]4(C)[C@@H]3[C@@H](O)C[C@@]21C`, 99.5%.

With `CNC1[C@H](O)C(O[C@@H]2C(O)C(O[C@H]3O[C@H]([C@@H](C)NC)CC[C@H]3N)[C@@H](N)C[C@H]2N)OC[C@]1(C)O` (some centres undefined), the “viability” value was 93.6%.

With `COc1ccc(CC2=NN3C([C@@H](CCc4ccccc4)[C@@H](C)O)=NC(C)C3C(=O)N2)cc1OC` (some centres undefined), the “viability” value is 111%. Take `COCCOc1ccc2c(c1)ncn2-c1ccc2cccc(N3CCC(N)CC3)c2n1`: the Potency was 18.7 µM (active). On to `CCOC(=O)O[C@]1(C(=O)OCCl)CC[C@@H]2[C@H]3CCC4=CC(=O)C=C[C@]4(C)[C@@H]3[C@@H](O)C[C@@]21C`, for which the “viability” value was 97.3%.

For the molecule `CC(C)=CCCC(C)=CCCC(C)=CCCC(C)=CCCC(C)=CCCC(C)=CCCC(C)=CCCC(C)=CCCC(C)=CCO`, the “viability” value is 95.1%. Same read-out and setting: the result for `NC1CCC(Nc2nc(Nc3ccc(C(=O)N4CCCCC4)cc3)c3ncn(-c4cccc(F)c4)c3n2)CC1` (centres undefined) reads 103%. For `CC=CC1=C(C(=O)O)N2C(=O)[C@H](NC(=O)[C@H](N)c3ccc(O)cc3)[C@@H]2SC1`, the Potency is 2.64 µM (active). As for `COc1ccc2nc(S(=O)Cc3ncc(C)c(OC)c3C)[nH]c2c1` (centres undefined), the “viability” value was 94.7%. Take `CC1(C)[C@H](O[C@H]2O[C@H](C(=O)O)[C@@H](O)[C@H](O)[C@H]2O[C@@H]2O[C@H](C(=O)O)[C@@H](O)[C@H](O)[C@H]2O)CC[C@@]2(C)[C@H]1CC[C@]1(C)[C@H]2C(=O)C=C2[C@H]3C[C@@](C)(C(=O)O)CC[C@]3(C)CC[C@]21C`: the “viability” value was 111%.

For the molecule `COC(=O)[C@@H]1CC2=CC(=O)CC[C@]2(C)[C@@]23O[C@@H]2C[C@@]2(C)[C@H](CC[C@@]24CCC(=O)O4)[C@@H]13`, the “viability” value is 101%.

Regarding `CCOc1cc2ncc(C#N)c(Nc3ccc(F)c(Cl)c3)c2cc1NC(=O)C=CCN(C)C`, the Potency was 7.43 µM (active). With `O=C1C(CCC(O)c2ccc(F)cc2)C(c2ccc(O)cc2)N1c1ccc(F)cc1` (centres undefined), the “viability” value was 91.6%. On to `CS(=O)(=O)c1ccc(C(=O)Nc2ccc(Cl)c(-c3ccccn3)c2)c(Cl)c1`, for which the “viability” value is 92.4%. Still for that read-out and setting: to `CC1(C)O[C@@H]2C[C@H]3[C@@H]4CCC5=CC(=O)C=C[C@]5(C)[C@@H]4[C@@H](O)C[C@]3(C)[C@]2(C(=O)CO)O1` belongs 108%; to `O=c1c(-c2ccc(O)cc2)coc2cc(O[C@@H]3O[C@H](CO)[C@H](O)[C@H](O)[C@H]3O)ccc12`, 83.7%.

As to `Nc1ccc(S(=O)(=O)Nc2ccnn2-c2ccccc2)cc1`, the “viability” value is 108%. For `Clc1ccc2c(N3CCN(CCCN4CCN(c5ccnc6cc(Cl)ccc56)CC4)CC3)ccnc2c1`, the “viability” value is 96.4% [at 23.2 µM].

The values above are taken from PubChem BioAssay (NCATS).
